Measured values as given in the supplement of paper PMC12350171.
Where a name gives a salt, the structure may show the parent alone.

system: Haemophilus parainfluenzae; test: growth AUC normalised to DMSO control (fraction of control); higher = less growth inhibition, active = hit call of the paper; conditions: 20 µM
Procedure, shortened: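 Hemin and NAD were added to the medium for Haemophilus parainfluenzae. All pathogens, after two anaerobic passages, were inoculated at a starting OD578 of 0.01 into pre-reduced mGAM plates with 20 μM compound and 1% DMSO under breathable seals, and OD578 was read hourly for 24 h in three biological replicates. AUC of each growth curve was obtained with the trapezoidal rule up to the exponential-to-stationary transition and normalised to DMSO controls from the same plate.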

| SMILES | growth AUC normalised to DMSO control |
| --- | --- |
| c1ccc(CNc2ncnc3nc[nH]c23)cc1 [Aminopurine, 6-benzyl] | 1 (inactive) |
| Cc1cccc(C)c1OCC(C)N (centres undefined) [Mexiletine hydrochloride] | 1.02 (inactive) |
| OC(CCN1CCCC1)(c1ccccc1)C1CCCCC1 (centres undefined) [Procyclidine hydrochloride] | 0.962 (inactive) |
| COc1ccc(Cl)cc1C(=O)NCCc1ccc(S(=O)(=O)NC(=O)NC2CCCCC2)cc1 [Glibenclamide] | 0.952 (inactive) |
| CC(=O)Nc1nnc(S(N)(=O)=O)s1 [Acetazolamide] | 0.959 (inactive) |
| CCC1(c2ccccc2)NC(=O)N(C)C1=O (centres undefined) [Mephenytoin] | 1.04 (inactive) |
| O=C(O)COC(=O)Cc1ccccc1Nc1c(Cl)cccc1Cl [Aceclofenac] | 1.01 (inactive) |
| Nc1ccn([C@@H]2O[C@H](CO)[C@@H](O)[C@@H]2O)c(=O)n1 [Cytarabine] | 0.999 (inactive) |
| C1N2CN3CN1CN(C2)C3 [Methenamine] | 1.05 (inactive) |
